Compound activity from PubChem BioAssay.
Giardia FBPA inh-1 = blocks Giardia fructose-bisphosphate aldolase activity. 290,000 compounds, 0.71% hits. purified Giardia FBPA. Potency, µM (top dose mostly 59.6 µM), inactives show at the top dose activity, negative = inhibition, hits mostly inhibitors. AID 2451; note: potency is the fitted concentration of half-maximal effect; % is set by controls: 0 for no effect and ±100 for the full control effect; nearly all actives have a fitted effect of over 55% in size
Target sequence (A8B2U2 whole entry, looked up): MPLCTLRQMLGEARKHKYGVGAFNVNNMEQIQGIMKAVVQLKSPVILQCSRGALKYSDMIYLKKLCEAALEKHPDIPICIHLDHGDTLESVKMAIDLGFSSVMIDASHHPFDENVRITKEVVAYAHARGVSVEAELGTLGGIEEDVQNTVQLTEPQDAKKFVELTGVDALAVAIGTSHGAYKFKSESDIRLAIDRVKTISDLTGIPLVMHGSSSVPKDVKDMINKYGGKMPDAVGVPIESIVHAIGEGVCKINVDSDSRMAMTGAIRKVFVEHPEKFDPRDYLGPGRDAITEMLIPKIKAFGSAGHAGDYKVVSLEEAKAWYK
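Giardia FBPA (40 nM reagent) was preincubated 10 min at RT with compound (up to 57.5 uM final), then substrate plus GAPDH/TPI/NAD/arsenate coupling system with diaphorase/resazurin was added; resorufin fluorescence (525/598 nm) was read after 20 min.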
TbPYK inhibitor = blocks Trypanosoma brucei pyruvate kinase; Q57TT1; TbPYK enzyme, Kinase-Glo Plus ATP luminescence, 45 min; Potency, µM (top dose mostly 76.8 µM), inactives show at the top dose activity, negative = inhibition, hits mostly inhibitors; 410,000 compounds, 0.12% hits; note: potency is the fitted concentration of half-maximal effect; % is set by controls: 0 for no effect and ±100 for the full control effect; nearly all actives have a fitted effect of over 50% in size
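T. brucei PYK with substrate was exposed to pin-transferred compounds across a concentration series, then started with 130 uM ADP (final). After 45 min at room temperature, Kinase-Glo Plus luminescence was read, normalized and curve-fitted.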
LmPK inhibitor = LmPK (Leishmania mexicana) enzyme inhibition; Q27686; purified LmPK, Kinase-Glo ATP luminescence, 1 h; Potency, µM (series often up to 57.5 µM), inactives show top-dose activity change, negative = inhibition, usual class: inhibitors; 290,000 compounds, 0.37% hits; AID 1721; note: potency is the fitted concentration of half-maximal effect; % is set by controls: 0 for no effect and ±100 for the full control effect
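Pyruvate kinase activity monitored as ATP production (luciferase luminescence). Conditions: 0.1 nM enzyme, 0.5 mM PEP, 0.1 mM ADP, 1 h, RT; normalized against uninhibited and no-enzyme wells.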
Shiga toxin inh = Shiga toxin inhibition | Vero cells, Shiga toxin protein synthesis inhibition reporter | inhibition, % at 38.7 µM | 290,000 compounds, 9.2% hits; in the data active = inhibition mostly above about 28%, no sharp cut-off; inactive = mostly below about 43%; note: 0% is about no effect
RE007 growth inh = less growth of the S. pombe RE007 Vpr strain | S. pombe RE007 Vpr strain, BacTiter-Glo ATP luminescence, 24 h | Potency, µM (series often up to 92.2 µM), inactives show top-dose activity change, negative = less growth, usual class: inhibitors | 360,000 compounds, 0.21% hits | AID 651644; active = well fitted falling curve with a large enough effect; inconclusive = small, poorly fitted or top-dose-only effect; inactive = no such curve, though single readings can be large or run the other way; note: potency is the fitted concentration of half-maximal effect; % is set by controls: 0 for no effect and ±100 for the full control effect; nearly all actives have a fitted effect of over 50% in size
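Fission yeast strain RE007, carrying one chromosomally integrated HIV-1 vpr copy, was seeded at OD 0.01 in PMG+AL medium with 23 nL pinned compound. After 24 h at 30 °C and 99% humidity, viability was read by BacTiter-Glo luminescence.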
CHX counter = counter-screen hit for Shiga toxin inhibitors, cycloheximide; 300,000 compounds, 12% hits; max response, %; AID 2314; cell reporter, cycloheximide protein synthesis inhibition counterscreen; in the data active = max response mostly above about 13%, no sharp cut-off; inactive = mostly below about 14%; note: read at 38.3 µM for the half of the compounds with a filed dose; 0% is about no effect
Giardia growth = Giardia lamblia growth inhibition; shares compounds with Giardia FBPA inh-1; Giardia lamblia trophozoite growth inhibition; Potency, µM (highest dose often 57.5 µM), without a hit: at the top dose activity change, negative = inhibition, actives largely listed as inhibitors; 1,500 compounds, 5% hits;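 note: potency is the fitted concentration of half-maximal effect; trophozoites exposed to compound for 48 h at 37 °C; % is set by controls: 0 for no effect and ±100 for the full control effect; nearly all actives have a fitted effect of over 70% in size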
Mammalian tox = toxic to mammalian cells in Giardia aldolase counter-screen | Potency, µM (titrated, usually from 57.5 µM), for the others: top-dose viability change, negative = toxicity, hits mostly inhibitors | mammalian cell viability counter-screen, qHTS | 1,500 compounds, 4% hits | shares compounds with Giardia FBPA inh-1;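 note: Chinese hamster ovary cells used as mammalian cytotoxicity surrogate; viability measured as cellular ATP by luminescence; potency is the fitted concentration of half-maximal effect; compound exposure lasted 48 h before reading; % is set by controls: 0 for no effect and ±100 for the full control effect; nearly all actives have a fitted effect of over 60% in size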
Giardia FBPA inh-2 = confirmation of Giardia fructose-bisphosphate aldolase inhibitors. shares compounds with Giardia FBPA inh-1. purified Giardia aldolase enzyme activity, qHTS. Potency, µM (series often up to 57.5 µM), for the others: top-dose activity change, negative = inhibition, usual class: inhibitors. 1,500 compounds, 5% hits; note: potency is the fitted concentration of half-maximal effect; % is set by controls: 0 for no effect and ±100 for the full control effect; nearly all actives have a fitted effect of over 45% in size
Rabbit aldolase = blocks rabbit muscle aldolase in Giardia aldolase selectivity test; Potency, µM (highest dose often 57.5 µM), inactives show at the highest dose activity, negative = inhibition, most hits filed as inhibitors; 1,500 compounds, 4% hits; shares compounds with Giardia FBPA inh-1; Rabbit muscle FBPA enzyme inhibition, selectivity counter-screen; note: potency is the fitted concentration of half-maximal effect; % is set by controls: 0 for no effect and ±100 for the full control effect; nearly all actives have a fitted effect of over 60% in size
Target sequence (P00883 whole entry, looked up): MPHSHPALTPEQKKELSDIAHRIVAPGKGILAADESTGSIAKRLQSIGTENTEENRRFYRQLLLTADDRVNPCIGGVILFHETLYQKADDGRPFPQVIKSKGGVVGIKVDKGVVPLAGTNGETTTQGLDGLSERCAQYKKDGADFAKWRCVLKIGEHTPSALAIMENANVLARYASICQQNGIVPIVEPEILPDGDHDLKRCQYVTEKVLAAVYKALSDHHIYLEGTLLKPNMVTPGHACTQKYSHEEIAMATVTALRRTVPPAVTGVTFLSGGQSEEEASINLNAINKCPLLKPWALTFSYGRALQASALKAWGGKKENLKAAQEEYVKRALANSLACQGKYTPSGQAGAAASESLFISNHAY
GAPDH coupling = counter-screen for Giardia aldolase inhibitors: GAPDH coupling enzyme; shares compounds with Giardia FBPA inh-1; GAPDH coupling enzyme counterscreen, biochemical, qHTS; Potency, µM (top dose mostly 57.5 µM), for the others: top-dose activity change, negative = inhibition, usual class: inhibitors; 1,500 compounds, 6% hits; AID 2795; note: potency is the fitted concentration of half-maximal effect; % is set by controls: 0 for no effect and ±100 for the full control effect; nearly all actives have a fitted effect of over 55% in size
* = called active by the depositor; [ ] = dose if it differs, or a comment. The sample as a whole holds a higher share of hits than the screen did. Unless noted, calls come from the whole dose curve; as a rule, active = well fitted curve in the direction sought with a large enough effect; inconclusive = small, poorly fitted or top-dose-only effect, or another doubt; inactive = no such curve, though single readings can be large; an effect the other way counts as inactive or inconclusive.

Results for NC(=O)C1(N2CCCCC2)CCN(C(=S)Nc2ccc(S(N)(=O)=O)cc2)CC1 ?
Giardia FBPA inh-1: 7.9µM*; TbPYK inhibitor: inconclusive; LmPK inhibitor: 2%; Shiga toxin inh: -2; RE007 growth inh: -6%; CHX counter: -2; Giardia growth: 87%; Mammalian tox: -3%; Giardia FBPA inh-2: -23%; Rabbit aldolase: -15%; GAPDH coupling: -20%

How did O=C(NCCNC(=O)c1ccc(F)cc1)c1ccc(F)cc1 do in these assays?
TbPYK inhibitor: 1%; RE007 growth inh: 3%

How did CCC1CCCCN1S(=O)(=O)c1ccc(C(=O)Nc2nnc(C3=COCCO3)o2)cc1 (stereo not given) do in these assays?
TbPYK inhibitor: 1%; LmPK inhibitor: 2%; Shiga toxin inh: -5; RE007 growth inh: 6%; CHX counter: -3

What do the screens show for `C(=C\c1ccccc1)/CN1CCN(Cc2ccc3c(c2)OCO3)CC1`?
Giardia FBPA inh-1: 7.9µM*; TbPYK inhibitor: 0%; LmPK inhibitor: -3%; Shiga toxin inh: -9; RE007 growth inh: -8%; CHX counter: 2; Giardia growth: -20%; Mammalian tox: 7%; Giardia FBPA inh-2: 9%; Rabbit aldolase: 0%; GAPDH coupling: 17%

Results for O=[N+]([O-])c1ccccc1/C=C/CN1CCN(Cc2ccc3c(c2)OCO3)CC1 ?
Giardia FBPA inh-1: 11µM*; TbPYK inhibitor: 5%; LmPK inhibitor: -4%; Shiga toxin inh: 3; RE007 growth inh: -12%; CHX counter: -2; Giardia growth: -8%[10.4 µM]; Mammalian tox: 7%; Giardia FBPA inh-2: -7%; Rabbit aldolase: 0%; GAPDH coupling: 9%

How did CCc1nnc(N/N=C/c2c(F)cccc2Cl)n1N do in these assays?
Giardia FBPA inh-1: 20µM*; TbPYK inhibitor: 10%; LmPK inhibitor: -4%; Shiga toxin inh: 10; RE007 growth inh: -13%; CHX counter: 4; Giardia growth: -26%; Mammalian tox: 1%; Giardia FBPA inh-2: -27%; Rabbit aldolase: -15%; GAPDH coupling: -13%

Results for S=c1[nH]c2cc(Cl)c3cccnc3c2o1 ?
Giardia FBPA inh-1: 3.5µM*; TbPYK inhibitor: inconclusive; LmPK inhibitor: -4%; Shiga toxin inh: 5; RE007 growth inh: 7%; CHX counter: 1; Giardia growth: -6%[38.3 µM]; Mammalian tox: -15%; Giardia FBPA inh-2: inconclusive; Rabbit aldolase: inconclusive; GAPDH coupling: inconclusive

Results for COc1ccc2oc(=Nc3ccc(C(=O)O)cc3)c(C(=O)NCc3ccco3)cc2c1 ?
Giardia FBPA inh-1: 5%; TbPYK inhibitor: -1%; LmPK inhibitor: 10%; Shiga toxin inh: 23; RE007 growth inh: 3%; CHX counter: 7

How did CCN(CC)c1ccc(C2C(C(=O)Nc3ccccn3)=C(C)NC3=C2C(=O)CC(C)(C)C3)cc1 (stereo not given) do in these assays?
Giardia FBPA inh-1: -7%; TbPYK inhibitor: -1%; LmPK inhibitor: 8%; Shiga toxin inh: -23; RE007 growth inh: -8%; CHX counter: -9

How did Cc1nnc(N/N=C/c2c(Cl)cccc2Cl)n1N do in these assays?
Giardia FBPA inh-1: 22µM*; TbPYK inhibitor: -4%; LmPK inhibitor: -4%; Shiga toxin inh: 39; RE007 growth inh: -16%; CHX counter: 12; Giardia growth: 13%; Mammalian tox: 8%; Giardia FBPA inh-2: -15%; Rabbit aldolase: -3%; GAPDH coupling: -1%

How did O=C(/C=C/c1ccc(Cl)c([N+](=O)[O-])c1)Nc1cccnc1 do in these assays?
Giardia FBPA inh-1: 3%; TbPYK inhibitor: 3%; LmPK inhibitor: -4%; Shiga toxin inh: 17; RE007 growth inh: 14%; CHX counter: 12

Results for COc1ccc(COCC(O)CN2CCCC(C(F)(F)F)C2)cc1 (stereo not given) ?
Giardia FBPA inh-1: 11µM*; LmPK inhibitor: -7%; Shiga toxin inh: -5; CHX counter: -5; Giardia growth: -14%; Mammalian tox: 5%; Giardia FBPA inh-2: 1%; Rabbit aldolase: 4%; GAPDH coupling: 14%

What do the screens show for `CCOC(=O)c1ccc(N2CSC3=C(C#N)C(c4cccs4)CC(=O)N3C2)cc1` (stereo not given)?
Giardia FBPA inh-1: 20µM*; TbPYK inhibitor: inconclusive; LmPK inhibitor: 2%; Shiga toxin inh: -2; RE007 growth inh: -18%; CHX counter: 2; Giardia growth: 25%; Mammalian tox: -18%; Giardia FBPA inh-2: -13%; Rabbit aldolase: -23%; GAPDH coupling: -7%

Results for COC(=O)c1ccc(Cn2c(=O)cc(C(F)(F)F)c3c(C)nn(C)c32)cc1 ?
TbPYK inhibitor: -1%

Results for COc1ccc2oc(C(=O)Nc3nnc(C)s3)c(C)c2c1 ?
TbPYK inhibitor: 0%; RE007 growth inh: -30%

How did CC(NC(CCc1ccccc1)C(=O)O)C(=O)N1CCCC1C(=O)O (stereo not given) do in these assays?
TbPYK inhibitor: -7%

What do the screens show for `COc1ccc(-n2nnnc2C2CCN(S(=O)(=O)c3cccc(Cl)c3C)CC2)cc1`?
TbPYK inhibitor: 2%

What do the screens show for `O=C(Nc1ccccc1Cl)[C@H](CSCc1ccccc1)N1Cc2ccccc2C1=O`?
TbPYK inhibitor: 0%

Results for CCOC(=O)Cc1csc(NC(=O)CN2CCOCC2)n1 ?
Giardia FBPA inh-1: 14µM*; TbPYK inhibitor: -1%; LmPK inhibitor: -3%; Shiga toxin inh: -5; RE007 growth inh: 6%; CHX counter: -1; Giardia growth: 0%[10.4 µM]; Mammalian tox: 1%; Giardia FBPA inh-2: 4%; Rabbit aldolase: 5%; GAPDH coupling: 15%
